Screens from PubChem.
p53null 32C tox – qHTS Screen for Compounds that Selectively Target Cancer Cells with p53 Mutations: Cytotoxicity of p53 Null Cells at the Permissive Temperature. Potency, µM (titrated, usually from 46.1 µM), inactives show at the highest dose activity change, negative = cytotoxicity, hits mostly cytotoxic. 55,000 tested, 0.62% active. AID 903, 2007. H1299-neo p53 null cells, ATP luminescence, 24 h, 32C;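 further: potency means the concentration at half of the fitted maximal effect; 0% = DMSO only and -100% = full killing by 100 µM tamoxifen; nearly all actives have a fitted effect of over 55% in size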
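AC50 values derive from Hill modelling of qHTS concentration-response data (up to 46 uM) in H1299-neo cells. Cells were treated 24 h at 32C following overnight attachment at 37C; viability was read as cellular ATP.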
S16 F2sN tox – Cell viability qHTS assay in S16 Pmp22-F2sN cells. 43,000 tested, 0.48% active. S16 Pmp22-F2sN Schwann cells viability, CellTiter-Glo, 24 h. AID 1508642, 2021. Potency, µM (highest dose often 57.5 µM), inactives show top-dose activity change, negative = cytotoxicity, most hits filed as cytotoxic; further: potency means the concentration at half of the fitted maximal effect; on the % scale 0 is the no-effect control and ±100 the full control effect; nearly all actives have a fitted effect of over 65% in size
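Viability was measured by CellTiter-Glo luminescence (15 min, room temperature). This followed 24 h at 37 °C of compound exposure (23 nL pin transfer) in S16 Pmp22-F2sN Schwann cells, 500-1,000 per well.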
p53null 39C kill – qHTS Screen for Compounds that Selectively Target Cancer Cells with p53 Mutations: Cytotoxicity of p53 Null Cells at the Nonpermissive Temperature; 55,000 tested, 0.97% active; H1299 p53-null (neo) cells, 39C, ATPlite viability, 24 h; Potency, µM (doses to about 46.1 µM), inactives show at the highest dose activity, negative = cell killing, usual class: cytotoxic; AID 904, 2007;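 further: potency means the concentration at half of the fitted maximal effect; 0% = DMSO only and -100% = full killing by 100 µM tamoxifen; nearly all actives have a fitted effect of over 50% in size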
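Following overnight plating at 37C (600 cells/well), H1299-neo or H1299-p53A138V cells are dosed up to 46 uM. Incubation lasts 24 hr at 39C before ATP detection.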
OvCa metastasis – Primary qHTS assay for Inhibitors of ovarian cancer metastasis using an organotypic tumor microenvironment (TME) model | SKOV3ip1-GFP adhesion/invasion on 3D omental model, fluorescence | Potency, µM (titrated, usually from 45.8 µM), for the others: top-dose activity change, negative = inhibition, hits mostly inhibitors | 46,000 tested, 0.1% active;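 further: potency means the concentration at half of the fitted maximal effect; plate controls were DMSO wells for no effect and tomatine positive control wells for full effect; nearly all actives have a fitted effect of over 65% in size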
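qHTS, 4-pt dose (0.36-46 umol/L); SKOV3ip1-GFP, 1,200 cells/well, no FBS; primary omental fibroblast/mesothelial co-culture 48 h pre-grown; 2 h RT + 16 h 37 C; PBS wash, 4% PFA; GFP count 488/509 nm.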
mTORC1 inh – Acumen qHTS Assay for Inhibitors of the mTORC1 Signaling Pathway in MEF (Tsc2-/-, p53-/-) Cells: Sytravon | Potency, µM (series often up to 38.3 µM), inactives show at the top dose activity change, negative = inhibition, most hits filed as inhibitors | Tsc2-/- p53-/- MEF, phospho-rpS6 immunofluorescence/PI, 24 h | AID 493208, 2011 | 44,000 tested, 0.78% active;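 further: potency means the concentration at half of the fitted maximal effect; plate controls were DMSO for no effect and rapamycin for full effect; nearly all actives have a fitted effect of over 50% in size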
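Compounds act on Tsc2-/-, p53-/- fibroblasts carrying an empty vector for 24 h before fixation and dual staining for phospho-S6 and DNA (propidium iodide). Values are percentages of cells above a rapamycin-defined pS6/PI threshold.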
PMP22 txn prim – Cell-based coincidence reporter assay to measure PMP22 gene transcription in S16 Pmp22-F2sN cells - Primary screen | S16 Pmp22-F2sN Schwann cells (luciferase reporters placed in the Pmp22 gene), FLuc/NLuc coincidence luminescence, 24 h | Potency, µM (highest dose often 57.5 µM), inactives show top-dose activity change, negative = inhibition, hits mostly inhibitors | 43,000 tested, 2% active | AID 1508649, 2021; active means clear falling dose curves in both reporters; inconclusive means both reporters move, but less clearly or upward; inactive means either reporter flat; the % is the NLuc reporter signal; further: potency means the concentration at half of the fitted maximal effect; on the % scale 0 is the no-effect control and ±100 the full control effect
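S16 Schwann cells carrying FLuc/NLuc coincidence reporter in the Pmp22 3' UTR treated with compound 24 h at 37C; FLuc then NLuc luminescence read sequentially by dual-luciferase reagents.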
NLuc sat counter – Biochemical NLuc saturation counterscreen for small molecule modulators of PMP22 gene expression - Nano-Glo assay; AID 1508638, 2021; 690 tested, 4% active; Secreted NLuc enzyme (filtered S16 cell medium), Nano-Glo luminescence; shares compounds with PMP22 txn prim; Potency, µM (titrated, usually from 57.5 µM), inactives show at the top dose activity change, negative = inhibition, hits mostly inhibitors; further: potency means the concentration at half of the fitted maximal effect; on the % scale 0 is the no-effect control and ±100 the full control effect
NLuc Km counter – Biochemical coelenterazine-based NLuc counterscreen for small molecule modulators of PMP22 gene expression - Km assay; shares compounds with PMP22 txn prim; secreted NLuc enzyme, coelenterazine luminescence, Km conditions; Potency, µM (titrated, usually from 57.5 µM), inactives show at the top dose activity change, negative = inhibition, actives largely listed as inhibitors; 690 tested, 5% active; AID 1508639, 2021; further: potency means the concentration at half of the fitted maximal effect; on the % scale 0 is the no-effect control and ±100 the full control effect
FLuc counter – Biochemical FLuc counterscreen for small molecule modulators of PMP22 gene expression; shares compounds with PMP22 txn prim; purified P. pyralis FLuc, luminescence, 10 min; Potency, µM (series often up to 57.5 µM), inactives show top-dose activity, negative = inhibition, actives largely listed as inhibitors; 690 tested, under 10 active; AID 1508640, 2021; further: % of control where 0% means no effect
Target sequence (P08659 whole entry, looked up): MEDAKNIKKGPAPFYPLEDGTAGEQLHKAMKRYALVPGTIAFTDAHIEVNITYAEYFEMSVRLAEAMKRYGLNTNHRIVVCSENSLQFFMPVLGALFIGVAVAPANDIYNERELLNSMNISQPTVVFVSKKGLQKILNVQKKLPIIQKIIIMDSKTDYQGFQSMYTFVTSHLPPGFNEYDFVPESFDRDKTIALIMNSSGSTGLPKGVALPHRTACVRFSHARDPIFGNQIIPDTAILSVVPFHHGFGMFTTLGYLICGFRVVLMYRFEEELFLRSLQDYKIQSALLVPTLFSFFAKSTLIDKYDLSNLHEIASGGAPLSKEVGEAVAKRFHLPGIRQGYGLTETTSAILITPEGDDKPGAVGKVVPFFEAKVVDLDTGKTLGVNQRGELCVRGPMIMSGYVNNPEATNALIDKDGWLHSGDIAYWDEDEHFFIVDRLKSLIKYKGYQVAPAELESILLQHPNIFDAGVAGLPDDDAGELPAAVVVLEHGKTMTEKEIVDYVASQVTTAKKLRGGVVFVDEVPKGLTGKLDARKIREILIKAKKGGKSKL
S16 viab conf – Cell viability qHTS assay in S16 Pmp22-F2sN cells - Confirmatory screen; Potency, µM (top dose mostly 57.5 µM), inactives show at the highest dose activity change, negative = viability loss, hits mostly cytotoxic; AID 1508641, 2021; 690 tested, 7% active; S16 Schwann cells viability, CellTiter-Glo ATP luminescence, 24 h; shares compounds with PMP22 txn prim; further: potency means the concentration at half of the fitted maximal effect; on the % scale 0 is the no-effect control and ±100 the full control effect
PMP22 txn conf – Cell-based coincidence reporter assay to measure PMP22 gene transcription in S16 Pmp22-F2sN cells - Confirmatory screen. shares compounds with PMP22 txn prim. S16 Schwann cells Pmp22-F2sN, dual luciferase, 24 h. Potency, µM (series often up to 57.5 µM), for inactives: top-dose activity change, negative = inhibition, hits mostly inhibitors. 690 tested, 22% active; active means clear falling dose curves in both reporters; inconclusive means both reporters move, but less clearly or upward; inactive means either reporter flat; the % is the FLuc reporter signal; further: potency means the concentration at half of the fitted maximal effect
Active calls of the source: *; i = inactive; ? = inconclusive; / = no result given. An excerpt weighted towards active compounds, which were near 3.1% of everything screened. Unless noted, the call rests on the fitted dose curve; in most records, active means well fitted curve in the direction sought with a large enough effect; inconclusive means small, poorly fitted or top-dose-only effect, or another doubt; inactive means no such curve, though single readings can be large; an effect the other way counts as inactive or inconclusive.

SMILES | p53null 32C tox | S16 F2sN tox | p53null 39C kill | OvCa metastasis | mTORC1 inh | PMP22 txn prim | NLuc sat counter | NLuc Km counter | FLuc counter | S16 viab conf | PMP22 txn conf
Cc1ccc(-c2noc(CSc3nnc(C)n3-c3ccc(F)cc3)n2)cc1 | -7% | -9% | -11% | i | -6% | -25% | / | / | / | / | /
CCc1ccc(S(=O)(=O)c2cn(Cc3ccccc3F)c3cc(OC)c(OC)cc3c2=O)cc1 | 9% | -18% | -12% | 11% | -8% | 14µM* | -19% | 4% | 7% | 9% | -44%
O=C1NC(=O)C(=Cc2ccc(-c3ccc(F)cc3O)o2)S1 | / | / | / | -2% | / | / | / | / | / | / | /
CCC(C)NC(=O)c1cn(CC)c2ccc(S(=O)(=O)N3CCc4ccccc4C3)cc2c1=O (centres undefined) | -7% | -20% | -14% | i | 1% | 17µM* | -5% | 5% | 4% | -23% | -41%
O=C(CCCc1ccccc1)NC1CC(=O)N(c2ccc(F)cc2)C1 (centres undefined) | -5% | 8% | 5% | i | 2% | 0% | / | / | / | / | /
O=C(C=Cc1ccc(CN(CCO)CCc2c[nH]c3ccccc23)cc1)NO | / | / | / | -2% | / | / | / | / | / | / | /
CCc1ccc(S(=O)(=O)c2cn(Cc3ccc(OC)cc3)c3cc(OC)c(OC)cc3c2=O)cc1 | 18% | -17% | -12% | 9% | 1% | -23% | / | / | / | / | /
Cc1ccc(NC(=O)/C=C/c2ccc(C)o2)c(C)c1 | -4% | / | -24% | 4% | -1% | / | / | / | / | / | /
Oc1ccc(-c2ccc(-c3cc(Nc4cccc(CNC5CC5)c4)n[nH]3)cc2)c(O)c1 | / | / | / | 20% | / | / | / | / | / | / | /
Cc1cccc(C)c1Nc1c(-c2ccsc2)nc2ccc(Cl)cn12 | -5% | -12% | -6% | 6% | -14% | -13% | / | / | / | / | /
CCn1c(=O)cc(OCC(=O)N2CCN(c3ccccc3OC)CC2)c2ccccc21 | 6% | -12% | -13% | 1% | 0% | 17µM* | -14% | -17% | 5% | 9% | -12%
CCN(C(=O)CN(C)S(=O)(=O)c1ccc2c(c1)n(C)c(=O)c(=O)n2C)c1cccc(C)c1 | 1% | -17% | 4% | -13% | -23% | 6.5µM* | -14% | 5% | -7% | 13% | -4%
CCOc1ccc(OCC)c(NC(=O)CN(C)S(=O)(=O)c2ccc3c(c2)CCCC(=O)N3)c1 | 4% | -4% | -22% | -7% | 7% | 20µM* | -4% | -2% | 0% | 4% | -23%
Nc1nc(F)nc2c1ncn2[C@@H]1O[C@H](COP(=O)(O)O)[C@@H](O)[C@H]1O | / | / | / | -17% | / | / | / | / | / | / | /
CN(C[C@@H]1COCCO1)S(=O)(=O)Nc1ccc2ccc3ncc(-c4cnn(C)c4)cc3c(=O)c2c1 | / | / | / | 27% | / | / | / | / | / | / | /
O=C(NCCCN1CCCCC1)c1ccc2c(c1)sc1nc(-c3ccc(F)cc3)cn12 | 6% | ? | -1% | ? | 0% | ? | / | / | / | / | /
CCC(Sc1nncn2c1cc1occc12)C(=O)Nc1ccc(C)c(Cl)c1 (centres undefined) | 6% | ? | 6% | 4% | 0% | 17µM* | ? | ? | -16% | -5% | ?
CCOC(=O)c1c(NC(=O)COc2ccc(Br)cc2)sc(C(C)=O)c1C | -3% | -23% | 0% | -6% | 3% | 2.1µM* | -3% | 3% | -5% | -9% | -6%
Cc1ccc(-c2ncn(-c3ccc(Nc4nccc(-c5cccc(N6CCOCC6)c5)n4)cc3)n2)cn1 | / | / | / | -16% | / | / | / | / | / | / | /
CCOc1ccccc1CNCc1cccn1-c1nnc(N2CCN(c3ccccc3)CC2)s1 | 16% | ? | ? | ? | ? | ? | / | / | / | / | /
COc1ccc(N2CCN(c3c4c(nc5nncn35)CCC4)CC2)cc1 | -4% | -26% | -14% | 2% | ? | 13µM* | ? | 0% | -8% | -8% | ?
CCCCC(CC)CNC(=O)c1ccc2c(=O)n(Cc3ccc(OC)cc3)c(=O)[nH]c2c1 (centres undefined) | 1% | 3% | 34% | i | -24% | 12µM* | 6% | 20% | 3% | 4% | ?
